Compound activity from PubChem.
IL-1B inflam inh = inflammasome signaling inhibition, IL-1 beta readout; activity change, % at 57.5 µM; actives 4.7% (n = 360,000); THP-1 LPS/ATP IL-1B secretion, AlphaLISA, 16 h; active compounds read low; in the data active means activity change below about -50%; inconclusive means mostly about -30% to -49%; further: on the % scale 0 is the no-effect control and ±100 the full control effect
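Secreted IL-1B measured by AlphaLISA bead assay after 16 h compound exposure of THP-1 cells; compounds (final up to 57.5 uM) added 1 h before LPS (250 ng/mL) and ATP (1.25 mM) stimulation; lower signal means less secretion.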
USP1 inh = USP1/UAF1 (human) deubiquitinase inhibition | actives 0.23% (n = 390,000) | recombinant USP1/UAF1, Ub-Rhodamine cleavage fluorescence | O94782 | Potency, µM (top dose mostly 57.1 µM), without a hit: top-dose activity change, negative = inhibition, most hits filed as inhibitors | AID 743255; further: potency means the concentration at half of the fitted maximal effect; on the % scale 0 is the no-effect control and ±100 the full control effect; nearly all actives have a fitted effect of over 60% in size
Target sequence (O94782 whole entry, looked up): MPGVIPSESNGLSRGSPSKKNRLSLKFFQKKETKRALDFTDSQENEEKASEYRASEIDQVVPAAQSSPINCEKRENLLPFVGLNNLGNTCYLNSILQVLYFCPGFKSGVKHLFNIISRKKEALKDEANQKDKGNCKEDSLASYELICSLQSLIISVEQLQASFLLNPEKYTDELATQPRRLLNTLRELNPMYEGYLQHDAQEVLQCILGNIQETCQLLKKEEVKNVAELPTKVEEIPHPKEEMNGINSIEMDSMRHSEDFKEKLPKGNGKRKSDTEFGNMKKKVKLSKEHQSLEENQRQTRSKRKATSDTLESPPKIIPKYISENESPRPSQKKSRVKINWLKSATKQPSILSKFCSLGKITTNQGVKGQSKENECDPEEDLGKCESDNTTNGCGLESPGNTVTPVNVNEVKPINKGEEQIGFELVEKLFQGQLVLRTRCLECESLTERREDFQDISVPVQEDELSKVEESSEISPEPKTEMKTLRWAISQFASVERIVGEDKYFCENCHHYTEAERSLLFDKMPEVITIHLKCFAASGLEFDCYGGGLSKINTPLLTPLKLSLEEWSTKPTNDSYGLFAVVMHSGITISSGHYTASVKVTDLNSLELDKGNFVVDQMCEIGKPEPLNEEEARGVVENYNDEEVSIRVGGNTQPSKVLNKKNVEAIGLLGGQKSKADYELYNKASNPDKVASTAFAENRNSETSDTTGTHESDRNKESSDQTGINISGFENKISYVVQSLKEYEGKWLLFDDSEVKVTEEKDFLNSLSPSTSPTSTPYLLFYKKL
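USP1/UAF1 complex (1 nM) preincubated 15 min at room temperature with compound, then Ub-Rho substrate (150 nM final) added. Kinetic fluorescence at 480/540 nm over 6 reads at 60 s intervals; 50 mM HEPES pH 7.8, 0.5 mM EDTA, 0.1 mg/ml BSA, 1 mM TCEP, 0.01% Tween-20.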
USP2a inh = inhibitors of human ubiquitin-specific protease USP2a | AID 463254 | Potency, µM (doses to about 38.3 µM), for the others: at the top dose activity change, negative = inhibition, hits mostly inhibitors | USP2 core, Ub-CHOP2 coupled fluorogenic reporter, 485/531 | actives 0.01% (n = 330,000);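 further: potency means the concentration at half of the fitted maximal effect; plate controls were DMSO wells for no effect and full inhibition by NEM control for full effect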
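Cell-free coupled assay: 10nM USP2 core preincubated 30min RT with compound in Tris-HCl pH 8.0/CaCl2/CHAPS buffer, then 25nM Ub-CHOP2 and 25nM reporter substrate; fluorescence (Ex 485/Em 531) read after 60min RT, normalized to NEM inhibition, concentration-response curves fitted.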
ATXN viability = cell viability loss in ATXN counter-screen; S2 cells (HEK-293 line with an ATXN2-luciferase reporter) viability, CellTiter-Fluor protease fluorescence, 24 h; Potency, µM (doses to about 56.7 µM), most hits filed as cytotoxic; actives 0.49% (n = 400,000); further: potency means the concentration at half of the fitted maximal effect; nearly all actives have a fitted effect of over 40% in size
ATXN2 expr inh = reduces ATXN2 reporter expression in HEK-293 cells. HEK-293 ATXN2-luciferase reporter, luminescence, 24 h. Potency, µM (top dose mostly 57 µM), for inactives: at the highest dose activity change, negative = inhibition, hits mostly inhibitors. actives 0.72% (n = 360,000); further: potency means the concentration at half of the fitted maximal effect; on the % scale 0 is the no-effect control and ±100 the full control effect; nearly all actives have a fitted effect of over 55% in size
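ATXN2-luciferase reporter cells (luciferase flanked by upstream and downstream ATXN2 gene portions) were treated 24 h at 37 °C with compounds at up to 57 uM. SteadyGlo luminescence gave expression; GF-AFC fluorescence gave viability.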
Starred values were filed as active, the others as inactive; i = inactive; u = inconclusive; x = not tested or not shown; ! = not confirmed by another sample; [ ] = remark or other dose. The list is not random: actives were taken first. Their share in the collection is about 4.8%. Unless noted, the call rests on the fitted dose curve; in most records, active means well fitted curve in the direction sought with a large enough effect; inconclusive means small, poorly fitted or top-dose-only effect, or another doubt; inactive means no such curve, though single readings can be large; an effect the other way counts as inactive or inconclusive.

SMILES	IL-1B inflam inh	USP1 inh	USP2a inh	ATXN viability	ATXN2 expr inh
C[C@@]12CCC=C[C@H]1[C@H](c1ccc3ccccc3c1Br)N(Cc1ccccc1)C2=O	-54.5*	-5.0%	2.3%	35.5µM*	u
CCOC(=O)c1ccc(N2C(=O)c3n[nH]c(C)c3C2c2ccc(OC)cc2OC)cc1 (centres undefined)	-58.2*	-18.2%	-17.3%	i	-17.5%
Cc1cccc(CNC(=O)c2cnn(-c3nccc(-c4cc(C)sc4C)n3)c2C)n1	x	x	x	i	x
Cc1ccc(N(C(=O)c2cc3ccccc3oc2=O)C2C=CS(=O)(=O)C2)cc1 (centres undefined)	-8.0	0.4%	1.6%	i	-5.9%
Cc1ccc(/C=N/n2c(C3CCCCC3)n[nH]c2=S)cc1	-14.9	-20.5%	1.1%	i	-20.2%
Cc1cc(C)c2c(C)c(C(=O)NCc3ccncc3)oc2c1	-0.7	-20.3%	0.1%	i	-3.2%
CC(C)(C)c1ccccc1NC(=O)Nc1nc(C(N)c2ccccc2Cl)cs1 (centres undefined)	24.6	x	x	u	-23.9%
CN1CCN(C(=O)c2ccc(Cl)cc2)CC1	6.9	-17.9%	-0.8%	i	-10.5%
OC(COc1ccc2ccccc2c1Br)Cn1cnc(-c2ccccc2)c1 (centres undefined)	-95.8*	-20.2%	-7.6%	u	u
CCOC(=O)c1c(C)[nH]c(C)c1S(=O)(=O)N1CCCC(C(=O)NCc2cccc(C)c2)C1 (centres undefined)	x	-7.9%	x	i	11.9%
Nc1ccc(C(=O)OCC(O)CO)cc1 (centres undefined)	x	x	x	i	-1.1%
O=C(NCC(c1cccs1)N1CCOCC1)c1cnc(Cl)c(Cl)c1 (centres undefined)	-98.5*	-3.0%	3.4%	u	u
Cc1cc(C)n(-c2ccc(C(=O)Nc3ccc(S(=O)(=O)NCc4ccco4)cc3)cc2)n1	-53.8*	-7.7%	-3.9%	i	-31.0%
Cc1ccc2cccc(OCC(=O)Nc3cccc(S(=O)(=O)N4CCCC4)c3)c2n1	-71.0*	-4.7%	-4.2%	i	-25.8%
Cc1ccc(OCCCCNC2CCCC(C)C2C)c(C)c1 (centres undefined)	-95.3*	-8.7%	0.0%	u	u
CCOC(=O)Cn1ccc2cc(S(=O)(=O)N3CCCC3)ccc21	32.7	-23.3%	x	i	x
COC/C=C/C1=CC(=O)C[C@H](c2ccc3c(c2)OCO3)C1	-96.3*	-6.2%	-2.3%	i	-34.2%
CCOC(=O)N1CCN=C1SCc1ccc(C(F)(F)F)cc1	-81.8*	-10.2%	2.7%	i	-29.9%
C=C1CCN(c2ccc(C(=O)NCc3ccc(OC)cc3)cc2[N+](=O)[O-])CC1	-75.4*	u	x	i	0.0%
CCC(C)Sc1ccc(-c2nc3ccc(Cl)cn3c2NCc2ccccc2)cc1 (centres undefined)	-6.7	-23.0%	2.6%	i	45.5%
Cc1cc(C(=O)N/N=C/c2ccc([N+](=O)[O-])s2)c2ccccc2n1	-78.7*	-12.3%	1.2%	u	u
COc1cc(/C=C/C(=O)OCC(=O)N(C)CC(=O)Nc2ccc(F)cc2)ccc1OC(F)F	15.3	-5.8%	2.1%	i	5.6%
CCn1cc([N+](=O)[O-])c(C(=O)N2N=C(c3ccc(Cl)c(Cl)c3)CC2c2ccccc2O)n1 (centres undefined)	-85.1*	-25.0%	2.0%	x	u
CCOc1ccc(S(=O)(=O)N(C)c2ccc(OCC(=O)N3c4ccc(C)cc4C4CN(C)CCC43)cc2)cc1 (centres undefined)	-50.4*	-14.1%	-1.0%	i	-3.2%
Cc1ccc(Cn2c(O)c(N=O)c3ccccc32)cc1	-87.6*	u	2.3%	u	1.8%
SMILES	IL-1B inflam inh	USP1 inh	USP2a inh	ATXN viability	ATXN2 expr inh
CCN(CC)c1ccc(SS(=O)(=O)O)cc1	-71.4*!	u	1.0%	i	-15.1%
N=c1c2c(-c3ccccc3)c(-c3ccccc3)n(Cc3ccco3)c2ncn1CCN1CCOCC1	-81.2*	-16.3%	0.2%	u	u
O=S(=O)(O)Sc1ccccc1	-98.6*	u	x	i	x
Cc1ccc(NC(=S)Nc2cccc3cnccc23)cc1	9.7	-28.2%	-0.4%	u	x
Cc1ccccc1OCC(=O)Nc1sc2c(c1C(=O)OC(C)C)CCCC2	x	-14.7%	x	i	12.2%
O=C(CN1C(=O)CCC1=O)Nc1nc(-c2nc3ccccc3s2)cs1	-57.2*	u	-0.5%	i	61.8%
COc1ccc(C(CNC(=O)c2cc(F)c(F)c(F)c2F)N2CCOCC2)cc1 (centres undefined)	-95.2*	-1.3%	5.3%	i	-23.2%
Fc1ccc2nc(C3CCCCN3Cc3nc(CC4CC4)no3)[nH]c2c1 (centres undefined)	-64.9*	-13.7%	0.1%	i	-19.0%
O=C(c1cc(C2CC2)nn1-c1ccccc1)N1CCN(c2ccccn2)CC1	-62.6*	-5.9%	-1.0%	i	0.4%
CCn1c2ccccc2c2cc(CN3CCN(Cc4cc(OC)c(O)c(OC)c4)CC3)ccc21	x	-15.1%	x	x	x
CCC[C@@H](C=O)NC(=O)[C@H](CC(C)C)NC(=O)[C@H](CC(C)C)NC(=O)OCc1ccccc1	x	x	x	x	1.53µM*
NC(=NCCc1ccccc1)NS(=O)(=O)c1cccs1	11.2	-19.5%	3.2%	i	2.7%
CC(C)N1C(=O)/C(=C/c2nc3ccccc3c(=O)n2-c2ccccc2)c2ccccc21	-95.5*	-17.2%	0.3%	u	u
Cc1c(CCC(=O)NCCCn2ccnc2)c(=O)oc2c(C)c3occ(C(C)(C)C)c3cc12	-96.6*	-13.8%	-0.6%	u	u
CCC(C(=O)O)n1ccc2cc(S(=O)(=O)N3CCCCC3)ccc21 (centres undefined)	x	-2.6%	x	i	10.8%
CCC(C(=O)O)n1nc(-c2ccccc2)c2cc(Cl)ccc21 (centres undefined)	21.9	-16.6%	1.5%	i	1.5%[11.3 µM]
O=[N+]([O-])c1ccc2[nH]cc(S(=O)(=O)N3CCN(c4cccc(Cl)c4)CC3)c2c1	-95.7*	-15.6%	-9.4%	i	u
O=[N+]([O-])c1ccc(O)c(-c2cc(C(F)(F)F)nc(-c3ccccc3)n2)c1	-61.7*	-6.5%	0.0%	u	x
CC(C)c1ccc(S(=O)(=O)NCc2ccc3c(c2)CCN3C(=O)c2ccccc2)cc1	x	-17.5%	x	x	x
CCN(Cc1ccccc1)c1ccccc1	-5.9	-28.2%	x	i	4.1%
CN1CCC(=C2c3ccccc3CCc3cccnc32)CC1	x	x	x	i	-8.1%
NS(=O)(=O)c1ccc(CNC(=S)NCc2ccc(Cl)cc2)cc1	39.3	0.8%	2.7%	i	-11.7%
